# Measurements as given in ChEMBL document CHEMBL3988442, “University of Dundee, Small-Polar-MMV Screening Library” (2021).
# For some of these results: Entries with a potency or affinity are not part of this list.
# How the values were obtained:
# [1] = molecular target: T1, Methionyl-tRNA synthetase, putative (Leishmania donovani (strain BPK282A1)) (UniProt E9BF75); assay: Leishmania donovani Methionine tRNA synthetase (LdMetRS):v7. Dose response assay; type: functional; design: conc 80 nM, time 150 minutes
# T1 sequence (whole entry): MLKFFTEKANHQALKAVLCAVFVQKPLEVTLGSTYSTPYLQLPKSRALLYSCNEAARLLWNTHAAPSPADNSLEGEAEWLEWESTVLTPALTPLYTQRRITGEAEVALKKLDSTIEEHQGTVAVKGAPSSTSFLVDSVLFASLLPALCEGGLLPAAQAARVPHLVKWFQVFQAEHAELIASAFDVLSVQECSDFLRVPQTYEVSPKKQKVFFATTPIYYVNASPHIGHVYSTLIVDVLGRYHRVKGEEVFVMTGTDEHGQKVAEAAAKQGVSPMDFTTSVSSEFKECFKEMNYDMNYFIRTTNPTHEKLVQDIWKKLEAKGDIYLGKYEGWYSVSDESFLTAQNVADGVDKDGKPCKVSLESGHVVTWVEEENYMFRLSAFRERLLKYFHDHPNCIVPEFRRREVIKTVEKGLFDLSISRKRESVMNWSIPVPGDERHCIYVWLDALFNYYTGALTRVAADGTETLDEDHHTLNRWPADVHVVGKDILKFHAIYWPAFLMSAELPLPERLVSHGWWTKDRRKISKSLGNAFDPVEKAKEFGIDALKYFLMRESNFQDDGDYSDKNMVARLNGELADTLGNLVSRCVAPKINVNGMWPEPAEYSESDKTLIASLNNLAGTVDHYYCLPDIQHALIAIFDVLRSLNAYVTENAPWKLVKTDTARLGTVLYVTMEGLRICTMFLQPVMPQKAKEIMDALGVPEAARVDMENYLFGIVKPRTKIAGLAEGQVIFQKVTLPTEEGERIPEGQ
# [2] = molecular target: Protein translocase subunit SecA (Escherichia coli (strain K12)) (UniProt P10408); assay: Assay to Identify E. coli SecA ATPase Inhibitors; type: functional; design: scale not given: direction of the effect not stated beside the values; settings: 30 µM
# [3] = molecular target: T2, Ubiquitin-activating enzyme e1, putative (Leishmania donovani (strain BPK282A1)) (UniProt E9BSI1); assay: Leishmania donovani Ubiquitin Activating Enzyme (LdE1); type: functional; design: scale not given: direction of the effect not stated beside the values; settings: 30 µM
# T2 sequence (whole entry): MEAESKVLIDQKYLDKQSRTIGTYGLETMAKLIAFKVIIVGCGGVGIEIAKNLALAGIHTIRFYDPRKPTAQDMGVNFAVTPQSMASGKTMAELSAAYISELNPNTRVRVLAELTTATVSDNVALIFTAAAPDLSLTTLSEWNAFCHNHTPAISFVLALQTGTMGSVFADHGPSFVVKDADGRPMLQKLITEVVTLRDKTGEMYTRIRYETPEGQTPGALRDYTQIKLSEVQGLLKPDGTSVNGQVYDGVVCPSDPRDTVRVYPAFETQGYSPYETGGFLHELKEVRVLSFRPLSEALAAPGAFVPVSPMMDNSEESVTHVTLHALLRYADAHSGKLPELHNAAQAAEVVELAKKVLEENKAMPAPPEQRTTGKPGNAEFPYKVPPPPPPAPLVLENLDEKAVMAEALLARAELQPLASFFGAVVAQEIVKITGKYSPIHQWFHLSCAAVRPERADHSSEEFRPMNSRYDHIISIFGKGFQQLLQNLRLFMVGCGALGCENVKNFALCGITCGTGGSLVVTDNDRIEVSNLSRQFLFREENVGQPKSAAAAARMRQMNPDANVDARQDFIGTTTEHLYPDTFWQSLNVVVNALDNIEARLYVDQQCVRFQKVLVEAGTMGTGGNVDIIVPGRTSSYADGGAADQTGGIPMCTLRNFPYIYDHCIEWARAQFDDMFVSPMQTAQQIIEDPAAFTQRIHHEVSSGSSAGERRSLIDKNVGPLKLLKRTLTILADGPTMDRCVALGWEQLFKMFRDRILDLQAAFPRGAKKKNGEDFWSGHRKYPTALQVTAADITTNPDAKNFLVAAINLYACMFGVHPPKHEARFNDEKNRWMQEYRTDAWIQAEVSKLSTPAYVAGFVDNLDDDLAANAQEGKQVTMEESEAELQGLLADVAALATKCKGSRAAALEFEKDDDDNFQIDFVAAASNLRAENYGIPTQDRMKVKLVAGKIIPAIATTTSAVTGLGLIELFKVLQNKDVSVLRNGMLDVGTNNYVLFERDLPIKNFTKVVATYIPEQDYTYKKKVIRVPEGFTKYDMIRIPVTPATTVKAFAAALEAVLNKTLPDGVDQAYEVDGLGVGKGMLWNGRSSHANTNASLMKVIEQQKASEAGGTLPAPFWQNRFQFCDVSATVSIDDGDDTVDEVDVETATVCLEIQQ
# [4] = molecular target: T3, Aspartate--tRNA(Asp/Asn) ligase (Mycobacterium tuberculosis (strain ATCC 25618 / H37Rv)) (UniProt P9WFW3); assay: Assay for Asp RNA synthetase-1 from Mycobacterium tuberculosis; type: functional; design: scale not given: direction of the effect not stated beside the values; settings: 30 µM; note: in the data most compounds retested in dose-response had high values
# T3 sequence (whole entry): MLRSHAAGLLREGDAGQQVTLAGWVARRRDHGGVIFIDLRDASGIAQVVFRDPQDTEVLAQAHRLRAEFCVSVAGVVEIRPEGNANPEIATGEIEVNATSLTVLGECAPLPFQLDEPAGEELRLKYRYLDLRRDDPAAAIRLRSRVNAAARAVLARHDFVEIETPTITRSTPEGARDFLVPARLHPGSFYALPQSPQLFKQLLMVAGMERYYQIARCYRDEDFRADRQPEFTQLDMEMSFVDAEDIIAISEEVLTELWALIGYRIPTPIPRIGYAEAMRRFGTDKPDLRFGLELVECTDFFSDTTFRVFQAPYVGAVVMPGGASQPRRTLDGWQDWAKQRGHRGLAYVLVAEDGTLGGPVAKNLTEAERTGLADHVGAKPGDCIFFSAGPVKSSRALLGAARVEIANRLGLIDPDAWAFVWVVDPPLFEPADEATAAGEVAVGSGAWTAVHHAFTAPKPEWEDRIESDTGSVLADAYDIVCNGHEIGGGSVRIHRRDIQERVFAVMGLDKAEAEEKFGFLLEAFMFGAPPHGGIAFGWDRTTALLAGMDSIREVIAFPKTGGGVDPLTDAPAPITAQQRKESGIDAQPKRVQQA
# [5] = molecular target: AMP-activated protein kinase, AMPK (Homo sapiens) (UniProt P54646+O43741+P54619+Q9UGJ0+Q9Y478+Q13131+Q9UGI9); assay: AMP-dependent Kinase enzyme assay. An in vitro enzyme assay that detects ADP turnover that is directly proportional to AMPK activity. This uses naive AMPK that is activated during the assay with MK-8722; type: functional; design: scale not given: direction of the effect not stated beside the values; settings: 30 µM
# [6] = molecular target: Sialic acid-binding Ig-like lectin 9 (Homo sapiens) (UniProt Q9Y336); assay: Hs-Siglec9 ALPHAscreen SOP 20170721; design: scale not given: direction of the effect not stated beside the values; settings: 10 µM
# Trypanosoma cruzi = assay: Trypanosoma cruzi phosphomannomutase and mannose-1-phosphate guanylyltransferase assay; type: functional; design: scale not given: direction of the effect not stated beside the values; settings: 10 µM
# [7] = molecular target: T4, Arginase-2, mitochondrial (Homo sapiens) (UniProt P78540); assay: in vitro enzyme assay to detect the production of urea directly proportional to the activity of Arginase II; type: functional; design: scale not given: in the data most compounds retested in dose-response had high values; settings: 33.3 µM
# T4 sequence (whole entry): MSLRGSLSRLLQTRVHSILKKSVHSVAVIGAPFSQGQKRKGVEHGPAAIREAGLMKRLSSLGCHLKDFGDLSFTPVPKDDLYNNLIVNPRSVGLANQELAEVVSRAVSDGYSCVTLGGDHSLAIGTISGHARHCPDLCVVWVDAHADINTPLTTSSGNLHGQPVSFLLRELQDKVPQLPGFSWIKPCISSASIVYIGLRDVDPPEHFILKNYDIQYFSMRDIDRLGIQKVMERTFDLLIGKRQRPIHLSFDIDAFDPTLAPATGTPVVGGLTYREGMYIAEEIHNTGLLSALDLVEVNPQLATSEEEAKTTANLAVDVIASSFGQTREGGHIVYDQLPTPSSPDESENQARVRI
# [8] = molecular target: T5, Proteasome subunit beta (Trypanosoma cruzi) (UniProt O96673); assay: Trypanosoma cruzi proteasome chymotrypsin-like activity (TcProtChymo) assay.; type: functional; design: scale not given: in the data most compounds retested in dose-response had high values; settings: 9.37 µM
# T5 sequence (whole entry): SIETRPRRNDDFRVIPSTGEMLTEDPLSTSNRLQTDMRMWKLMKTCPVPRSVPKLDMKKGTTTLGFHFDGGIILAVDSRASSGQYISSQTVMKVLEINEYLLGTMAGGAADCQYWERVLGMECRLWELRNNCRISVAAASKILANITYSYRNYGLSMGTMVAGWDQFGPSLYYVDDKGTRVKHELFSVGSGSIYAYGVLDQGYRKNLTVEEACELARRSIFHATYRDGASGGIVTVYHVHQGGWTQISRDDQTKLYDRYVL
# Homo sapiens = species: Homo sapiens; assay: To identify inhibition of the IFN signalling (Jak-Stat) pathway via expression of an eGFP reporter gene under the control of an IFN-stimulated response element (ISRE) containing MxA promoter.; type: functional; design: scale not given: direction of the effect not stated beside the values; settings: 30 µM
# [9] = molecular target: Shiga toxin 2 (Escherichia coli O157:H7) (UniProt P09385+P09386); assay: E. coli 0.157:H7 Shiga Toxin SOP - stx2 screening assay; type: functional; design: scale not given: direction of the effect not stated beside the values; settings: 30 µM
# [10] = molecular target: T6, Tyrosyl-tRNA synthetase, putative (Trypanosoma cruzi (strain CL Brener)) (UniProt Q4DSP6); assay: Trypanosoma cruzi tyrosyl tRNA synthetase (TcYRS) _High Tyrosine SOP; type: functional; design: scale not given: in the data most compounds retested in dose-response had high values; settings: 30 µM
# T6 sequence (whole entry): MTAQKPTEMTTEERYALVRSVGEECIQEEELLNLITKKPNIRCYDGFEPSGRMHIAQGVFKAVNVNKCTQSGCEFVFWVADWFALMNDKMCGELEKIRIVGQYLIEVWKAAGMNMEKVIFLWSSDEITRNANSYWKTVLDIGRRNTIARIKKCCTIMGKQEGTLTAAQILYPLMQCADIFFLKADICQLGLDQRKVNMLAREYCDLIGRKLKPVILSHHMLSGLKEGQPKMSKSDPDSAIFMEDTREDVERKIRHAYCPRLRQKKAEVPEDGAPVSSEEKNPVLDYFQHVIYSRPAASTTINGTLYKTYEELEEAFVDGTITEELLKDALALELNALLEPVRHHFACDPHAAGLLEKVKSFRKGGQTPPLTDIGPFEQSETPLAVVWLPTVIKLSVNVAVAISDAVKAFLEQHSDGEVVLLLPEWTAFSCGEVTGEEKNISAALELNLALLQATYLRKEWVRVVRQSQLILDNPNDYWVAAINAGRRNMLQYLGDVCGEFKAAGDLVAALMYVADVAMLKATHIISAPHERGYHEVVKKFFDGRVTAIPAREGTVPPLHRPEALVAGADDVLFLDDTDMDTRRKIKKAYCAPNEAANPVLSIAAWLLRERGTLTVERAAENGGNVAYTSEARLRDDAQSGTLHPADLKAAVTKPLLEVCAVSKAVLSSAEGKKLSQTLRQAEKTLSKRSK
# [11] = molecular target: T6, Tyrosyl-tRNA synthetase, putative (Trypanosoma cruzi (strain CL Brener)); assay: Trypanosoma cruzi tyrosyl tRNA synthetase (TcYRS) SOP; type: functional; design: scale not given: direction of the effect not stated beside the values; settings: 30 µM
# [12] = molecular target: Chromo domain-containing protein 1 (Saccharomyces cerevisiae (strain ATCC 204508 / S288c) (Baker's yeast)) (UniProt P32657); assay: ScCHD-1 Enzyme Inhibition Assay; type: functional; design: scale not given: in the data most compounds retested in dose-response had high values; settings: 30 µM
# Chain of Chromo domain-containing protein 1 (Saccharomyces cerevisiae (strain ATCC 204508 / S288c) (Baker's yeast)) (P32657 whole entry, the tested form may be a part): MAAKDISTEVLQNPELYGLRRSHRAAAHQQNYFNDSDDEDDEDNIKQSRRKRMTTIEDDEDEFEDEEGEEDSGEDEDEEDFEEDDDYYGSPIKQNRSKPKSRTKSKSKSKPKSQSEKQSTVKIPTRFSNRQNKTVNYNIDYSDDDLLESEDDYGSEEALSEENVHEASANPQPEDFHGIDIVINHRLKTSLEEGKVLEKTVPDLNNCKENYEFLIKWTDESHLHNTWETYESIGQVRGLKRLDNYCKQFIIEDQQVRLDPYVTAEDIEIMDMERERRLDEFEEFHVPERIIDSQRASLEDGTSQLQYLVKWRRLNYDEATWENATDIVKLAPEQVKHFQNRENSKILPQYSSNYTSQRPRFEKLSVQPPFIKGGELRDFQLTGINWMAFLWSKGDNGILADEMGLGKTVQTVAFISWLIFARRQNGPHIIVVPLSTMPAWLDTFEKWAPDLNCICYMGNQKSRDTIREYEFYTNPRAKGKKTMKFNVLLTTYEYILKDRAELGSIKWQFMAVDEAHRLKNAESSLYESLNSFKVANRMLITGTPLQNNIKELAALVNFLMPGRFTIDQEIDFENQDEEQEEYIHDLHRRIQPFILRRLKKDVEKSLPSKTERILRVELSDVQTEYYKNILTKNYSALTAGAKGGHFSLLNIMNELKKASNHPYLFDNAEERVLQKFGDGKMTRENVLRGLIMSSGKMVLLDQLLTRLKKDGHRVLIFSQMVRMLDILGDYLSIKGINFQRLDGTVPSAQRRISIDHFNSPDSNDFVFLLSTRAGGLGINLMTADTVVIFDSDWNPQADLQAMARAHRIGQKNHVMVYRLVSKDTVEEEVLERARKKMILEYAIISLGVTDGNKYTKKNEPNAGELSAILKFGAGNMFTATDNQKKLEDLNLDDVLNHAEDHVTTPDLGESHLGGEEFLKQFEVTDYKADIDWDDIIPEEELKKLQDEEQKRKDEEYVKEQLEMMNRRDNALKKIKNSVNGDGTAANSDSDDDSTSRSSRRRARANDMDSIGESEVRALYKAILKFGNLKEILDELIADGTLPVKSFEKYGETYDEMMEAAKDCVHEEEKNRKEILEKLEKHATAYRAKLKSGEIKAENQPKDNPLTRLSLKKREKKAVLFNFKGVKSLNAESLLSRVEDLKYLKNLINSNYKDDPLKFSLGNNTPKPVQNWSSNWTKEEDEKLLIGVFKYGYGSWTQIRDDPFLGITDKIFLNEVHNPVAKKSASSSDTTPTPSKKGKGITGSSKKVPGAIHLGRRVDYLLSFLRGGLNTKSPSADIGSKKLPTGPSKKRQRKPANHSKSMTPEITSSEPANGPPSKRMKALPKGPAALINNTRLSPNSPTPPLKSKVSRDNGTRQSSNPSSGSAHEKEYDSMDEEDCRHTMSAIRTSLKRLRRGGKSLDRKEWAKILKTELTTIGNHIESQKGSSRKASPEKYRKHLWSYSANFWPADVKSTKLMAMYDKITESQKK
# Chain of Sialic acid-binding Ig-like lectin 9 (Homo sapiens) (Q9Y336 whole entry): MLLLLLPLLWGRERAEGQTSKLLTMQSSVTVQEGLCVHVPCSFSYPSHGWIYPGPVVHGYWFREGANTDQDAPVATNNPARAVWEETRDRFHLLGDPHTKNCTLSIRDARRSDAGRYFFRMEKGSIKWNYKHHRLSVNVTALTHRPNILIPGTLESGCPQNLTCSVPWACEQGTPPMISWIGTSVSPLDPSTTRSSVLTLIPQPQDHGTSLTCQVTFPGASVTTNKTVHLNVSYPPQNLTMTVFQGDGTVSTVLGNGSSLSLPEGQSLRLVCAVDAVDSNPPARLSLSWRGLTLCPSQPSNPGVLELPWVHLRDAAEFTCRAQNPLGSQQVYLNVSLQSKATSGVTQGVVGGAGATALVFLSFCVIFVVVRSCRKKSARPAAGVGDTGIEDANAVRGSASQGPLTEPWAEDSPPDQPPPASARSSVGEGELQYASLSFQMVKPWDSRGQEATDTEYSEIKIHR
# Chain of Protein translocase subunit SecA (Escherichia coli (strain K12)) (P10408 whole entry): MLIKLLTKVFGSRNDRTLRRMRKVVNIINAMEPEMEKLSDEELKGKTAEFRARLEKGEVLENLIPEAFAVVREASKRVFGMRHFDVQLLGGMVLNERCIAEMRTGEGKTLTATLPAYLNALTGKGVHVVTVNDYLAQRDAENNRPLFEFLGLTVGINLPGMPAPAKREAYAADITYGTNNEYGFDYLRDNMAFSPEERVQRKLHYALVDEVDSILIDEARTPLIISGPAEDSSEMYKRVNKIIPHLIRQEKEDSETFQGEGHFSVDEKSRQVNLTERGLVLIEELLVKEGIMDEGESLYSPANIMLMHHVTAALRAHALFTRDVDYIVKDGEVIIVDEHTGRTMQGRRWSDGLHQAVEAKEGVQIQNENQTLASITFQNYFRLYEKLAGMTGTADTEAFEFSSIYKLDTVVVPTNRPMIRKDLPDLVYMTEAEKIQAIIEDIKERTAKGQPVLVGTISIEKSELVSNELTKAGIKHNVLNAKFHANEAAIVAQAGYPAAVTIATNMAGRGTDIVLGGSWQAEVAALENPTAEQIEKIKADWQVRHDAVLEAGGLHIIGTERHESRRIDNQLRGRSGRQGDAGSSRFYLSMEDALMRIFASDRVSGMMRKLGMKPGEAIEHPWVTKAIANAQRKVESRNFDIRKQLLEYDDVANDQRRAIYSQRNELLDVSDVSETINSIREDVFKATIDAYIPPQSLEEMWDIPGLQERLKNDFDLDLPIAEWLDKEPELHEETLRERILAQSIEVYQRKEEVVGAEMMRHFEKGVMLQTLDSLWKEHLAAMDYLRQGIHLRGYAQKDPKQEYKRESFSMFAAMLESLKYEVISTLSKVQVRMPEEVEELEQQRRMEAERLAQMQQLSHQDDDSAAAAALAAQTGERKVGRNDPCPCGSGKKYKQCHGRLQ
smiles,measurement,setting,value
OCCN1CCC(F)(F)C2(CCN(c3cccnc3)C2)C1 (centres undefined),PXC50,[1]; MAX_EFFECT 6.355140187,< 4
same,PXC50,[1]; MAX_EFFECT 7.256235828,< 4
COC(=O)Nc1cc(Cl)cc(Cl)c1,PXC50,[1]; MAX_EFFECT 8.423326134,< 3
same,PXC50,[1]; MAX_EFFECT 23.76425856,< 3
Cn1cc(C(=O)Nc2ccccc2)c2ccccc21,PXC50,[1]; MAX_EFFECT 6.666666667,< 4
Clc1cc(Cl)cc(CNCCc2ccccc2)c1,PXC50,"[1]; BOTTOM -4.203249798, HILLSLOPE 1.160005452, MAX_EFFECT 61.75908222, TOP 67.85944211",3.6
Cn1cc(N2CCC3(CCN(Cc4cccnc4)C3)C2=O)cn1 (centres undefined),Percent Effect,[2],1.77%
same,Percent Effect,[3],5.41%
same,Percent Effect,[4],-4.84%
same,Percent Effect,[5],7.18%
same,Percent Effect,[6],-13.3%
same,Percent Effect,Trypanosoma cruzi,-4.79%
same,Percent Effect,[7],1.59%
same,Percent Effect,[8],25.1%
same,Percent Effect,Homo sapiens,2.62%
same,Percent Effect,[9],-17%
same,Percent Effect,[10],0%
same,Percent Effect,[11],10.3%
same,Percent Effect,[12],-1.3%
Cc1ccc(N2CCC3(CN(CCO)CCC3(F)F)C2)nn1 (centres undefined),PXC50,[1]; MAX_EFFECT 9.719626168,< 4
same,PXC50,[1]; MAX_EFFECT 11.33786848,< 4
O=C1N(c2cncnc2)CCC12CCCN(Cc1ccccn1)C2 (centres undefined),Percent Effect,[2],-4%
same,Percent Effect,[3],5.2%
same,Percent Effect,[4],3.89%
same,Percent Effect,[5],3.31%
same,Percent Effect,[6],8.64%
same,Percent Effect,Trypanosoma cruzi,-1.28%
same,Percent Effect,[7],2.76%
same,Percent Effect,[8],2.5%
same,Percent Effect,Homo sapiens,-1.38%
same,Percent Effect,[9],-38.2%
same,Percent Effect,[10],4.3%
same,Percent Effect,[11],8.64%
same,Percent Effect,[12],0.251%
